Experimental data: PubChem BioAssay (Tox21)
Unmarked numbers belong to inactive results. Active and inactive are the calls of the source. Calls follow the shape of the dose curve; as a rule, active = well fitted curve in the direction sought with a large enough effect in the repeat runs; inconclusive = weak or mixed curves; inactive = flat fitted curve, though single readings scatter.

Experiment: qHTS assay to test for compound auto fluorescence at 535 nm (green) in HEK293 cell free culture (AID 720682)
Conditions: cell-free medium, green autofluorescence 485/535 nm, stronger effect = higher value; series mostly up to 91.3 µM; activity change: at the top concentration
Outline: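 Measurement is a direct plate read of green fluorescence (485 nm in, 535 nm out) after compound addition to serum-supplemented DMEM lacking cells, with fluorescein used to express intensities.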
% is scaled to controls: 0 for no effect and ±100 for the full control effect.

| SMILES | activity change | outcome |
| --- | --- | --- |
| COC(=O)c1ccc(I)cc1S(=O)(=O)NC(=O)Nc1nc(C)nc(OC)n1 | 0.0638% | – |
| CCCOC(C(=O)OC1CCN(C)CC1)(c1ccccc1)c1ccccc1 | 0.0654% [at 46 µM] | – |
| CCC(C)O (stereo unspecified) | 0.0331% [at 95.7 µM] | – |
| CCCCc1ncc(/C=C(\Cc2cccs2)C(=O)O)n1Cc1ccc(C(=O)O)cc1 | 0.0502% [at 46 µM] | – |
| CCCCNc1ccc(C(=O)OCCOCCOCCOCCOCCOCCOCCOCCOCCOC)cc1 | -0.0595% [at 18.6 µM] | – |
| CC(C)Nc1ccc(NC(C)C)c2c1C(=O)c1ccccc1C2=O | -0.0763% [at 46 µM] | – |
| CC[N+]1(CC)CCC(=C(c2ccccc2)c2ccccc2)C1C (stereo unspecified) | -0.0318% [at 46 µM] | – |
| CC(C)OC(=O)C(C)N(C(=O)c1ccccc1)c1ccc(F)c(Cl)c1 (stereo unspecified) | 0.086% | – |
| Cc1cccc(C)c1NC(=O)CN(CC(=O)O)CC(=O)O | -0.022% [at 46 µM] | – |
| OC(CN1CCC(Cc2ccc(F)cc2)CC1)c1ccc(Cl)cc1 (stereo unspecified) | -0.108% [at 46 µM] | – |
| O=C(c1ccc(F)cc1)C1CCN(CCn2c(=S)[nH]c3ccccc3c2=O)CC1 | -0.0343% [at 46 µM] | – |
| CCCCC | – | inactive |
| CCCCCCCC#N | 0.0706% | – |
| O=[N+]([O-])c1ccc(NCCO)c(OCCO)c1 | -0.0615% | – |
| C=CCOC(=O)CCC1CCCCC1 | -0.0768% | – |
| O=C(OCCCCCCOC(=O)c1ccccc1)c1ccccc1 | 0.0218% | – |
| C/C=C/C(=O)CC | 0.0169% [at 18.6 µM] | – |
| CCCCC(CC)COC(=O)CCCCCCCCC(=O)OCC(CC)CCCC (stereo unspecified) | 0.197% | – |
| CCOc1ccc(O)cc1 | -0.0402% | – |

| SMILES | activity change | outcome |
| --- | --- | --- |
| CC[N+](C)(CC)CCOC(=O)C(O)(c1ccccc1)C1CCCCC1 (stereo unspecified) | 0.0592% [at 46 µM] | – |
| O=C(O)CC(=O)C(=O)O | 0.0053% | – |
| O=S(=O)(Oc1ccc(Cl)cc1)c1ccccc1 | 0.0568% | – |
| COC(C)OC | -0.0198% | – |
| O=C(NCCO[N+](=O)[O-])c1cccnc1 | 0.0615% [at 46 µM] | – |
| CCN(CC)CCOC(=O)C(c1ccccc1)C1CCCCC1 (stereo unspecified) | 0.0252% [at 46 µM] | – |
| O=C1c2ccccc2S(=O)(=O)N1CCCCN1CCN(c2ncccn2)CC1 | -0.0111% [at 46 µM] | – |
| CC1OC(=O)C(C)OC1=O (stereo unspecified) | 0.0167% | – |
| C=CC(=O)OCCOc1ccccc1 | -0.0591% | – |
| CCC(Cl)CCC(Cl)C(Cl)CC(Cl)C(Cl)C(Cl)CCl (stereo unspecified) | 0.0151% | – |
| COc1ccc(C(=O)c2ccc(OC)cc2O)c(O)c1 | 0.0496% | – |
| Brc1c2ccccc2cc2ccccc12 | -0.0344% | – |
| O=C1C(O)=C(O)C(=O)C(O)=C1O | -0.227% [at 46 µM] | – |
| CCCCC(CC)COC(=O)COc1ccc(Cl)cc1Cl (stereo unspecified) | -0.0692% [at 95.7 µM] | – |
| C[N+]1(CC2COC(c3ccccc3)(C3CCCCC3)O2)CCCCC1 (stereo unspecified) | -0.0831% [at 46 µM] | – |
| COc1ccc(C)cc1[N+](=O)[O-] | -0.0516% [at 95.7 µM] | – |
| CNC(=O)CN(CCN(CCN(CC(=O)[O-])CC(=O)NC)CC(=O)[O-])CC(=O)[O-].O.[Gd+3] | – | inactive |
| Cc1c(N)cccc1[N+](=O)[O-] | 0.0309% [at 95.7 µM] | – |
| c1cc(CCCc2ccncc2)ccn1 | 0.0389% | – |

Experiment: qHTS assay to test for compound auto fluorescence at 590 nm (red) in HEK293 cell free culture (AID 720683)
Conditions: cell-free medium autofluorescence, Ex540/Em590 red; series mostly up to 91.3 µM; fluorescence, % of fluorescent control: at the top concentration
Outline: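 Tox21 10K library compounds were pinned into cell-free DMEM with 10% FBS and fluorescence was read at excitation 540 nm. Activity is expressed as Rose Bengal sodium equivalency.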

| SMILES | fluorescence, % of fluorescent control | Potency |
| --- | --- | --- |
| COC(=O)c1ccc(I)cc1S(=O)(=O)NC(=O)Nc1nc(C)nc(OC)n1 | 0.0111% | – |
| CCCOC(C(=O)OC1CCN(C)CC1)(c1ccccc1)c1ccccc1 | -0.827% [at 46 µM] | – |
| CCC(C)O (stereo unspecified) | 0.0219% [at 95.7 µM] | – |
| CCCCc1ncc(/C=C(\Cc2cccs2)C(=O)O)n1Cc1ccc(C(=O)O)cc1 | 0.221% [at 46 µM] | – |
| CCCCNc1ccc(C(=O)OCCOCCOCCOCCOCCOCCOCCOCCOCCOC)cc1 | -0.482% [at 18.6 µM] | – |
| CC(C)Nc1ccc(NC(C)C)c2c1C(=O)c1ccccc1C2=O | 0.171% [at 46 µM] | – |
| CC[N+]1(CC)CCC(=C(c2ccccc2)c2ccccc2)C1C (stereo unspecified) | -0.0578% [at 46 µM] | – |
| CC(C)OC(=O)C(C)N(C(=O)c1ccccc1)c1ccc(F)c(Cl)c1 (stereo unspecified) | -0.158% | – |
| Cc1cccc(C)c1NC(=O)CN(CC(=O)O)CC(=O)O | 0.106% [at 46 µM] | – |
| OC(CN1CCC(Cc2ccc(F)cc2)CC1)c1ccc(Cl)cc1 (stereo unspecified) | -0.738% [at 46 µM] | – |
| O=C(c1ccc(F)cc1)C1CCN(CCn2c(=S)[nH]c3ccccc3c2=O)CC1 | -0.002% [at 46 µM] | – |
| CCCCC | – | inactive |
| CCCCCCCC#N | -0.147% | – |
| O=[N+]([O-])c1ccc(NCCO)c(OCCO)c1 | 0.0225% | – |
| C=CCOC(=O)CCC1CCCCC1 | 0.0807% | – |
| O=C(OCCCCCCOC(=O)c1ccccc1)c1ccccc1 | 0.223% | – |
| C/C=C/C(=O)CC | -0.144% [at 18.6 µM] | – |
| CCCCC(CC)COC(=O)CCCCCCCCC(=O)OCC(CC)CCCC (stereo unspecified) | -0.21% | – |
| CCOc1ccc(O)cc1 | 0.318% | – |

| SMILES | fluorescence, % of fluorescent control | Potency |
| --- | --- | --- |
| CC[N+](C)(CC)CCOC(=O)C(O)(c1ccccc1)C1CCCCC1 (stereo unspecified) | -0.807% [at 46 µM] | – |
| O=C(O)CC(=O)C(=O)O | 0.355% | – |
| O=S(=O)(Oc1ccc(Cl)cc1)c1ccccc1 | -0.223% | – |
| COC(C)OC | -0.112% | – |
| O=C(NCCO[N+](=O)[O-])c1cccnc1 | -0.574% [at 46 µM] | – |
| CCN(CC)CCOC(=O)C(c1ccccc1)C1CCCCC1 (stereo unspecified) | -0.005% [at 46 µM] | – |
| O=C1c2ccccc2S(=O)(=O)N1CCCCN1CCN(c2ncccn2)CC1 | 0.141% [at 46 µM] | – |
| CC1OC(=O)C(C)OC1=O (stereo unspecified) | 0.0929% | – |
| C=CC(=O)OCCOc1ccccc1 | 0.0741% | – |
| CCC(Cl)CCC(Cl)C(Cl)CC(Cl)C(Cl)C(Cl)CCl (stereo unspecified) | -0.116% | – |
| COc1ccc(C(=O)c2ccc(OC)cc2O)c(O)c1 | 0.178% | – |
| Brc1c2ccccc2cc2ccccc12 | 0.0288% | – |
| O=C1C(O)=C(O)C(=O)C(O)=C1O | 0.0875% [at 46 µM] | – |
| CCCCC(CC)COC(=O)COc1ccc(Cl)cc1Cl (stereo unspecified) | 0.153% [at 95.7 µM] | – |
| C[N+]1(CC2COC(c3ccccc3)(C3CCCCC3)O2)CCCCC1 (stereo unspecified) | -0.0329% [at 46 µM] | – |
| COc1ccc(C)cc1[N+](=O)[O-] | 0.193% [at 95.7 µM] | – |
| CNC(=O)CN(CCN(CCN(CC(=O)[O-])CC(=O)NC)CC(=O)[O-])CC(=O)[O-].O.[Gd+3] | – | inactive |
| Cc1c(N)cccc1[N+](=O)[O-] | -0.122% [at 95.7 µM] | – |
| c1cc(CCCc2ccncc2)ccn1 | -0.142% | – |
